Experiments:
[1] = biological target: T1, Ephrin type-B receptor 3 (Homo sapiens) (UniProt P54753); conditions: at 10 µM
T1 sequence (whole entry): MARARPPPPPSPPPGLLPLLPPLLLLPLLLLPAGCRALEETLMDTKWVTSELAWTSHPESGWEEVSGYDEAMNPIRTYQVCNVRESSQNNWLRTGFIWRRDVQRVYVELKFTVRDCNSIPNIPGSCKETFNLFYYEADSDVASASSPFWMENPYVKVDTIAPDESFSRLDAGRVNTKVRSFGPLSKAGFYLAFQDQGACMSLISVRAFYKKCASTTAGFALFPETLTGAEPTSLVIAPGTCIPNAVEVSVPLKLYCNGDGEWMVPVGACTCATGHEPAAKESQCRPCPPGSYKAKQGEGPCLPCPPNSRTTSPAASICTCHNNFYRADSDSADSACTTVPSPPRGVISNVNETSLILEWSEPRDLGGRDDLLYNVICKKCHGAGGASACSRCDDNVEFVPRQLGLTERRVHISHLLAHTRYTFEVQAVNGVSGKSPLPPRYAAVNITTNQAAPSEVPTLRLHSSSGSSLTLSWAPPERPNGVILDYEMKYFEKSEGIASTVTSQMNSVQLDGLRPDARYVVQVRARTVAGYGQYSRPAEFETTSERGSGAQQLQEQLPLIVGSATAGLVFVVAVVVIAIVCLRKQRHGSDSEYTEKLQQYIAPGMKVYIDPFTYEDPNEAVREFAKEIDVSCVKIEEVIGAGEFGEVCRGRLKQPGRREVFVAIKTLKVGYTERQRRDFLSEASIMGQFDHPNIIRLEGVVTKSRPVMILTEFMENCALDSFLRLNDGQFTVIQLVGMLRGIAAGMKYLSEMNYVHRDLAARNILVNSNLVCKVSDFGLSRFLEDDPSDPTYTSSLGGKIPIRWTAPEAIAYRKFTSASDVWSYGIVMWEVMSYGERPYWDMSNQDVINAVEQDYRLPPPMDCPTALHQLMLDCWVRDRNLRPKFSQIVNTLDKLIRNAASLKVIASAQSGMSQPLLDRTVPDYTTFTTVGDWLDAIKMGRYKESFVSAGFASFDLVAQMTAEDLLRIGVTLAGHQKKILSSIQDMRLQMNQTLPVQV

[2] = biological target: T2, Ephrin type-B receptor 4 (Homo sapiens) (UniProt P54760); conditions: at 1 µM
T2 sequence (whole entry): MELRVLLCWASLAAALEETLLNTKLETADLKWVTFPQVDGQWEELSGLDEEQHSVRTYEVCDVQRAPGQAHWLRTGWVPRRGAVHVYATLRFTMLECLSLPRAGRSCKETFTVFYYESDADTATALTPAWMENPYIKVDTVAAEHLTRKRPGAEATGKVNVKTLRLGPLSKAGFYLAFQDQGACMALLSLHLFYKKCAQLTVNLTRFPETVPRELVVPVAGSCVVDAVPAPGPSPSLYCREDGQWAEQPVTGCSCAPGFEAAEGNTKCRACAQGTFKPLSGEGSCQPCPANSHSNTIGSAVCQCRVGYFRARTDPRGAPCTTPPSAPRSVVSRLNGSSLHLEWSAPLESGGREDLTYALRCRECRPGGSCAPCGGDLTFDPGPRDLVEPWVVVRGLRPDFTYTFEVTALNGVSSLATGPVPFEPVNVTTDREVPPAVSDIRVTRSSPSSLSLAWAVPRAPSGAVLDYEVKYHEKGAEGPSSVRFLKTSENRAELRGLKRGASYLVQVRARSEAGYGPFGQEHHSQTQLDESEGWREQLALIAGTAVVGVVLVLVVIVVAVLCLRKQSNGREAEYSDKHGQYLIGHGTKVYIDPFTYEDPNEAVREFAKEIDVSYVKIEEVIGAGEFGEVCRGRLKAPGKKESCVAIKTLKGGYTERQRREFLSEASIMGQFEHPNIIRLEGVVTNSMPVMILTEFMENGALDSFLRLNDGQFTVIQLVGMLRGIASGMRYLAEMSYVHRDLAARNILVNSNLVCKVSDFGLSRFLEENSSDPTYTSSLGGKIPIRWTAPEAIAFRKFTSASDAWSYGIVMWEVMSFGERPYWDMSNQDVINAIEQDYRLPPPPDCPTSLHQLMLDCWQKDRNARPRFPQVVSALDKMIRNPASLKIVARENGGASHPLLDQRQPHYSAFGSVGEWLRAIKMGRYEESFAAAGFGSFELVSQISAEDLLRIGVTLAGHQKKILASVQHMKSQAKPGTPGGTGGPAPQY

## CN[C@@H]1C[C@H]2O[C@@](C)([C@@H]1OC)n1c3ccccc3c3c4c(c5c6ccccc6n2c5c31)C(=O)NC4
[1]
  residual activity: 131%
[2]
  residual activity: 79%
